esBAF inh = Bmi1 luciferase reporter increase in mESCs, primary screen, esBAF inhibitor project, mouse ES cells, Bmi1 luciferase knock-in, single point. 24 h; 100% = twice the neutral-well signal. reporter increase, % at 12.5 µM. 350,000 tested, 2% active; in the data active = activation above about 40%; inconclusive = no clear call, values can overlap the other calls;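 also: 0% = median of the plate's neutral control wells and 100% = double that signal; a rise in the Bmi1 reporter signal indicates esBAF inhibition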
FXN GAA850 act = FXN promoter activators, primary screen, cell-based, luciferase luminescence, HEK293 lucGAA850 | HEK293 lucGAA850 FXN promoter luciferase reporter, 24 h; percent of 10 µM SAHA response | activation, % at 6 µM | 360,000 tested, 0.56% active;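 active = activation above the average of all compounds screened plus 3 SD, cutoff fixed separately per campaign, cut at about 7.5% in these data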;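 also: 0% = DMSO wells and 100% = 10 µM SAHA wells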
Wnt act = Wnt/beta-catenin pathway activators, primary screen, cell-based, plate reader, single point; activation, % at 9.35 µM; Wnt/beta-catenin reporter cell assay, activator; 300,000 tested, 1.2% active; in the data active = activation above about 30%, passing the limit was not always enough; inconclusive = no clear call, values can overlap the other calls;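 also: 0% = neutral control wells and 100% = positive control wells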
MITF TRPM1 HTS = activators of MITF-driven TRPM1 promoter reporter, primary screen, cell-based, SK-MEL-5, luciferase, single point. SK-MEL-5 TRPM1-promoter luciferase, 24 h; % of positive control, neutral wells = 0. activation, % at 12.5 µM. 300,000 tested, 0.75% active. AID 588334, 2011;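 active = mean activation of at least 80% with every replicate also reaching 80%; inconclusive = mean reaches 80% but some replicate falls short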;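 also: 0% = neutral control wells and 100% = parthenolide positive control wells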
* hit, by the source's call; ? = inconclusive; / = not tested or not shown; ! = a repeat was not active. Compounds with a hit are over-represented: about 2.8% of the library has one in this group of screens.

SMILES	esBAF inh	FXN GAA850 act	Wnt act	MITF TRPM1 HTS
O=C(CSc1nc2ccccc2[nH]1)c1ccccc1F	52*	1	?	56
O=C(OCC(=O)N1CCOCC1)c1ccc2ccccc2c1O	?	3	42*	50
O=C(Nc1sc(-c2ccccc2)cc1C(=O)O)c1ccccc1	/	3	34*	71
COc1cc(Cl)ccc1OCc1cc(C(=O)N2C[C@@H]3CCC[C@H]2C3)no1	92*	5	38*	58
Clc1ccc(-n2nnc(-c3cccnc3)n2)cc1Cl	83*	2	32*	71
CCc1cc2cc(C(=O)Nc3ccc(F)cc3)sc2s1	32	1	49*	37
CC1(C(=O)Nc2ccc3c(c2)OCO3)CCN1C(=O)C1(c2ccc(Cl)cc2)CC1 (stereo unspecified)	10	-1	51*	/
CCOc1cccc(C(=O)NC(=S)Nc2ccc3c(c2)OCCO3)c1	?	1	-1	103*
Cc1cc2c(c(=O)n1C)C(Cc1ccccc1)C(C#N)=C(N)O2 (stereo unspecified)	50*	3	3	/
C[C@H](NC(=O)[C@H]1[C@H](CO)[C@H]2Cn3c(ccc(-c4ccccc4)c3=O)[C@@H]1N2C)c1ccccc1	-2	/	/	/
O=C(O)c1cccc2c1-c1ccccc1/C2=N\Nc1ccccc1	63*	4	25	62
COc1cc(OC)cc(C(=O)Nc2cc(C)on2)c1	2	1	4	-12
C[C@@H]1CN([C@@H](C)CO)C(=O)c2cc(C3=CCCC3)cnc2O[C@H]1CN(C)C(=O)C1CCOCC1	2	/	/	/
C[C@H](CO)N1C[C@H](C)[C@@H](CN(C)Cc2ccccc2)Oc2ncc(C3=CCCC3)cc2C1=O	-1	/	/	/
O=C(c1ccc(C(=O)N2CCOCC2)s1)N1CCOCC1	4	-2	0	14
C[C@@H]1CN([C@@H](C)CO)C(=O)c2cc(-c3ccc(F)cc3)cnc2O[C@H]1CN(C)Cc1cncnc1	-9	/	/	/
Fc1ccc(-c2csc(N3CCC(c4ccccc4)C3)n2)cc1 (stereo unspecified)	50*	5	4	64
Nc1nc(Nc2ccccc2)nc2ccccc12	4	4	41*	/
C[C@@H]1CN([C@H](C)CO)C(=O)c2cc(NC(=O)Cc3cn(C)c4ccccc34)ccc2O[C@@H]1CN(C)Cc1ccc(C(=O)O)cc1	-6	/	/	/
Cc1cccc(NC(=O)COc2ccccc2)c1	12	3	4	62
Cc1nc(Nc2ccccc2C(F)(F)F)sc1C(=O)N(C)C	49*	3	16	55
CCC(C)(C)c1nnc(NC(=O)c2ccc([N+](=O)[O-])cc2)s1	48*	-1	4	67
CCc1ccc(OCC(=O)O/N=C(\N)c2ccncc2)c(Br)c1	95*	5	31*	103*
O=C(N[C@H]1C=C[C@H](CC(=O)N2CCc3ccccc3C2)O[C@@H]1CO)C1CC1	-4	/	/	/
O=C1/C(=C/c2ccccc2[N+](=O)[O-])COc2ccccc21	56*	-10	-7	-83
SMILES	esBAF inh	FXN GAA850 act	Wnt act	MITF TRPM1 HTS
Oc1ccccc1C=NNC(=S)Nc1ccc(F)cc1	-1	-5	12	-3
COCC(=O)Nc1ccc2c(c1)C(=O)N(C)C[C@H](OC)[C@@H](C)CN(Cc1cccnc1)[C@@H](C)CO2	-3	/	/	/
CC1CCc2c(sc(/N=C/c3ccco3)c2C(N)=O)C1 (stereo unspecified)	/	3	45*	/
C[C@H]1CN([C@@H](C)CO)S(=O)(=O)c2ccc(C#CC3CC3)cc2O[C@@H]1CN(C)C(=O)CN(C)C	1	/	/	/
CCOC(=O)Cc1csc(NC(=O)c2ccc3ncsc3c2)n1	52*	2	22	2
COc1cccc(/C=N/NC(=O)c2cccs2)c1	25	5	40*	/
O=C(C[C@H]1CC[C@@H](NC(=O)c2cnccn2)[C@@H](CO)O1)NCc1ccccc1F	4	/	/	/
CO[C@H]1CN(C)C(=O)c2cc(C#N)ccc2OC[C@H]2O[C@H](CC[C@@H]2OC)CCN(C)C(=O)[C@H]1C	4	/	/	/
CCCNC(=O)c1oc2ccc3c(c2c1C)C(O)CC(C)(C)O3 (stereo unspecified)	16	3	0	29
O=C(CSc1ccccc1)NCCc1ccccc1	52*	3	6	44
Cc1cc2c(cc1C)CN(c1ccccc1)C2	48*	4	49*	96*
C[C@H]1CN([C@@H](C)CO)C(=O)c2cc(C#CC3CC3)cnc2O[C@H]1CN(C)S(=O)(=O)c1cccc(F)c1	17	/	/	/
C[C@H](CO)N1C[C@H](C)[C@H](CN(C)C(=O)NC2CCCCC2)OCCCC[C@H](C)Oc2ccc(NS(C)(=O)=O)cc2C1=O	4	/	/	/
O=C(C[C@@H]1CC[C@H]2[C@@H](COC[C@@H](O)CN2S(=O)(=O)c2cccc(Cl)c2)O1)Nc1ccc(-c2ccccc2)cc1	-9	/	/	/
O=C(NCCc1ccccc1)c1ccccc1C(=O)NCCc1ccccc1	23	1	13	/
COc1cccc(CCNC(=O)c2cc(COc3cccc(OC)c3)on2)c1	/	1	16	/
COc1cccc(NC(=O)Nc2ccc3c(c2)nnn3C)c1	48*	1	16	107*
COC(=O)C[C@H]1C[C@H]2c3cc(NC(=O)CC4CC4)ccc3O[C@H]2[C@@H](CO)O1	0	/	/	/
C=CCc1ccc(OC(=O)NC2CCCCC2)c(OC)c1	51*	0	13	58
O=C(Nc1ccccc1)c1ccc(-c2ccccc2C(F)(F)F)o1	52*	5	29	79
CC(=O)Nc1ccc2c(c1)C(=O)N(C)[C@@H]1CC[C@@H](CC(=O)NCc3ccc(F)cc3)O[C@H]1CO2	-10	/	/	/
CN1C(=O)c2cc(NC(=O)c3ccccc3Cl)ccc2OC[C@@H]2O[C@@H](CC(=O)O)CC[C@@H]21	-8	/	/	/
CCCc1cn(CC[C@@H]2CC[C@H](NC(=O)C3CCCCC3)[C@H](CO)O2)nn1	-3	/	/	/
O=C1CCn2nc(-c3ccc(Cl)cc3)cc2N1	48*	3	-4	28
C[C@@H]1CCCCO[C@@H](CN(C)S(=O)(=O)c2cn(C)cn2)[C@H](C)CN([C@H](C)CO)C(=O)c2cc(NS(=O)(=O)c3ccc(F)cc3)ccc2O1	3	/	/	/
SMILES	esBAF inh	FXN GAA850 act	Wnt act	MITF TRPM1 HTS
O=C(NCCSc1ccccc1)c1ccccc1F	47*	5	-1	/
Cc1ccc(NC(=O)c2cccc(Cl)c2)nc1	28	3	/	33
C[C@H](CO)N1C[C@H](C)[C@@H](CN(C)C(=O)NC2CCCCC2)OCCCC[C@H](C)Oc2ccc(NS(=O)(=O)c3ccc(F)cc3)cc2C1=O	7	/	/	/
COc1cccc(C2Nc3ccccc3C(=O)N2c2ccc(F)cc2)c1O (stereo unspecified)	?	3	19	101*
C/C(=N/NC(=O)c1ccco1)c1ccc(NC(=O)c2ccc(Br)o2)cc1	47*	3	17	71
Clc1cccc(Nc2nc(-c3cccnc3)cs2)c1	78*	6	0	43

Bioassay records deposited in PubChem BioAssay by several laboratories.
